Measured values published in PMC5700166.
Changes are numbered by the printed parent chain.

Tests used:
Assay in all cases: protein-binding microarray (PBM); PBM: ~300 nM protein, 6 mM HEPES pH 7.8, 80 mM KCl, 0.5 mM EDTA, 0.5 mM EGTA, 6% glycerol, 35 ng/ul poly-dIdC, 1% milk, 1 h, room temperature; Ap Aiptasia and Nv Nematostella (sea anemones) / Co Capsaspora / Aq Amphimedon (sponge) / Dm Drosophila / Hu human; RHD is the Rel homology domain; high values mean tight binding
Details in all cases: dsDNA, one strand shown
[1] = target: T1, GST-Ap-NF-kB RHD (Exaiptasia pallida (Aiptasia), UniProt A0A913YAJ5 2-422)
T1 sequence: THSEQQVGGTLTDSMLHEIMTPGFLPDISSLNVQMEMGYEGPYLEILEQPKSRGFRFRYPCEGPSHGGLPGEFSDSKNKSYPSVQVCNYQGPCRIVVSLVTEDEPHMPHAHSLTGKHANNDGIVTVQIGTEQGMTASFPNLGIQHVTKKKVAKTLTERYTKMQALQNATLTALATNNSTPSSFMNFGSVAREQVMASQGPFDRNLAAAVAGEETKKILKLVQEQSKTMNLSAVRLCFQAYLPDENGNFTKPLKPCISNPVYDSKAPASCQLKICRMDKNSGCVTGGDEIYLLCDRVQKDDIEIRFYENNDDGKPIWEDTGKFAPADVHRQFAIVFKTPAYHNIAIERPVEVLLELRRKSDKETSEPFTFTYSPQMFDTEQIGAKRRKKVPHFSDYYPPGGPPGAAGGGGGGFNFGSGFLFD

[2] = target: T2, GST-Nv-NF-kB (Cys allele) (Nematostella vectensis, UniProt E5G601 2-411)
T2 sequence: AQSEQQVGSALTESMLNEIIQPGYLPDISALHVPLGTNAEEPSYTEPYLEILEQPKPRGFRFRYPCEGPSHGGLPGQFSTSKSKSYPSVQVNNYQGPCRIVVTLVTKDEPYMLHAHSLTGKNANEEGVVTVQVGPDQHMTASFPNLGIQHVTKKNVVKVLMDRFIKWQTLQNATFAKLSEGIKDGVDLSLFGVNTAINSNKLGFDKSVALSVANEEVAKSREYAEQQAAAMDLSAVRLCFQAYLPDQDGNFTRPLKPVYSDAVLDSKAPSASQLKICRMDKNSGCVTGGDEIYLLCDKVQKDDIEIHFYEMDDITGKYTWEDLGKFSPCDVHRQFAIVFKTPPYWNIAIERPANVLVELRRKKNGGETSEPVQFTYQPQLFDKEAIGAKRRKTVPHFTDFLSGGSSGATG

[3] = target: T3, GST-Nv-NF-kB (Ser allele) (Nematostella vectensis, UniProt A7UNT2 2-411)
T3 sequence: T2 sequence with Q21R, C66S, S207N, E215Q, V217A, E225K, A268E, D399E

[4] = target: T4, GST-Co-NF-kB (Capsaspora owczarzaki, UniProt F1ARL5 200-546)
T4 sequence: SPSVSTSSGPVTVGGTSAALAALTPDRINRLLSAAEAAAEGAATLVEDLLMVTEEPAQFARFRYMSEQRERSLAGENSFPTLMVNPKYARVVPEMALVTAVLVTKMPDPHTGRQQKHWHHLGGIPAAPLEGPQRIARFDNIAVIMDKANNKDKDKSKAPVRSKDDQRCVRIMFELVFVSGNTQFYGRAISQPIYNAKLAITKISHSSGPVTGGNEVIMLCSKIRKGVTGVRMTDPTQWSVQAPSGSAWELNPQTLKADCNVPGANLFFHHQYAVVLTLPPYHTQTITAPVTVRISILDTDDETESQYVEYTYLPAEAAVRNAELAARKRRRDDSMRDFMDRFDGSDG

[5] = target: T5, GST-Dm-Relish (Drosophila melanogaster, UniProt Q94527 99-473)
T5 sequence: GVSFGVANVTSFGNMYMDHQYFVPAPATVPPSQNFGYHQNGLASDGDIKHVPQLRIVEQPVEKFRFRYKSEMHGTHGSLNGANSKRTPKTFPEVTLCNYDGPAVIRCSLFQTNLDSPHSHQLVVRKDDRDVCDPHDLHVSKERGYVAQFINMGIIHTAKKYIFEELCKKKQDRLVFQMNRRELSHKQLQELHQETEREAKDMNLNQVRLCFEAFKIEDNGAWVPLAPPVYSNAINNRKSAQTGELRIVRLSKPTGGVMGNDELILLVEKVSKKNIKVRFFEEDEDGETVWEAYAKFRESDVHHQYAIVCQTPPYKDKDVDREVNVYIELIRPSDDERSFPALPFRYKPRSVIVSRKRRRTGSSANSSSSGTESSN

[6] = target: T6, GST-Aq-NF-kB (Amphimedon queenslandica, UniProt A9Y5G7 2-389)
T6 sequence: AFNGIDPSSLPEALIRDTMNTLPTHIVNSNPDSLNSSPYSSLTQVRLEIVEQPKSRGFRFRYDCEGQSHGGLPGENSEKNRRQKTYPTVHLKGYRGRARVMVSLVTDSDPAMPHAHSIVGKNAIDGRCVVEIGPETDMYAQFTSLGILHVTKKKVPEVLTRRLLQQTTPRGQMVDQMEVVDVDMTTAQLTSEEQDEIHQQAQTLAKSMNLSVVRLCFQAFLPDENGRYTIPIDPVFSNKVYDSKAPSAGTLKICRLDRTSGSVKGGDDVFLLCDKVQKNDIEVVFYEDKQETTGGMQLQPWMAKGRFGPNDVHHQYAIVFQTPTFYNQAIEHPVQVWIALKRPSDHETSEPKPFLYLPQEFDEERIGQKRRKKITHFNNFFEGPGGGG

[7] = target: GST-Hu-p50 (Homo sapiens, UniProt P19838 7-356)
Chain of GST-Hu-p50 (P19838 7-356): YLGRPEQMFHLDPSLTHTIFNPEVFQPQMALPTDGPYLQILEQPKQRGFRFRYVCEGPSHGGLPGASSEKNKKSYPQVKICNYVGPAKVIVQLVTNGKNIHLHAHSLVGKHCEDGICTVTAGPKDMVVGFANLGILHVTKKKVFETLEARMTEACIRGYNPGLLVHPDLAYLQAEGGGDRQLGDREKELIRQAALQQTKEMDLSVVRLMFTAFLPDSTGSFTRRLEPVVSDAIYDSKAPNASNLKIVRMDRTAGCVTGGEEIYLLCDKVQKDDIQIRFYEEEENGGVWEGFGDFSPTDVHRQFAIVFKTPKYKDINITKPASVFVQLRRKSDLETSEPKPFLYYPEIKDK

| Sequence | binding signal [1] [z-score] | binding signal [2] [z-score] | binding signal [3] [z-score] | binding signal [4] [z-score] | binding signal [5] [z-score] | binding signal [6] [z-score] | binding signal [7] [z-score] |
| --- | --- | --- | --- | --- | --- | --- | --- |
| CCGATTAACATCAAAGTCCCGGGTGATGTTAATCGGGTCTTGATTCGCTTGACGCTGCTG | 4.32 | 3.61 | 3.64 | 1.85 | 4.38 | 3.49 | 3.83 |
| CCGATTAACATCAAAGCCCCCCCTGATGTTAATCGGGTCTTGATTCGCTTGACGCTGCTG | 5.97 | 4.23 | 4.62 | 4.66 | 6.01 | 5.12 | 4.63 |
| CCGATTAACATCAAAATCCCCCTTGATGTTAATCGGGTCTTGATTCGCTTGACGCTGCTG | 10.1 | 10.7 | 12.1 | 6.3 | 10.2 | 8.68 | 8.9 |
| CCGATTAACATCAAGCACCCCCCTGATGTTAATCGGGTCTTGATTCGCTTGACGCTGCTG | 5 | 3.3 | 3.81 | 3.39 | 4.97 | 4.27 | 4.29 |
| CCGATTAACATCAGGGGAAATACTGATGTTAATCGGGTCTTGATTCGCTTGACGCTGCTG | 7.87 | 8.59 | 11 | 8.2 | 9.53 | 7.18 | 6.88 |
| CCGATTAACATCAGGGGAACTACTGATGTTAATCGGGTCTTGATTCGCTTGACGCTGCTG | 6.92 | 6.99 | 7.41 | 5.65 | 9.35 | 6.91 | 5.5 |
| CCGATTAACATCAAGGGGGATTCTGATGTTAATCGGGTCTTGATTCGCTTGACGCTGCTG | 9.03 | 8.85 | 10.3 | 4.93 | 8.21 | 7.13 | 7.71 |
| CCGATTAACATCAAAATTTCCCATGATGTTAATCGGGTCTTGATTCGCTTGACGCTGCTG | 3.99 | 6.36 | 6.16 | 5.2 | 4.56 | 5.77 | 4.79 |
| CCGATTAACATCAGCGATTCCCCTGATGTTAATCGGGTCTTGATTCGCTTGACGCTGCTG | 6.31 | 6.55 | 8.57 | 5.5 | 3.63 | 4.44 | 5.54 |
| CCGATTAACATCAAAACATCCCCTGATGTTAATCGGGTCTTGATTCGCTTGACGCTGCTG | 6.41 | 8.11 | 8.22 | 4.63 | 8.65 | 7.07 | 5.91 |
| CCGATTAACATCAGGGGAAATCATGATGTTAATCGGGTCTTGATTCGCTTGACGCTGCTG | 7.92 | 8.72 | 11.1 | 7.67 | 5.47 | 5.97 | 6.18 |
| CCGATTAACATCATAATTCCCCATGATGTTAATCGGGTCTTGATTCGCTTGACGCTGCTG | 6.71 | 8.63 | 8.94 | 6.68 | 4.84 | 5.33 | 6.35 |
| CCGATTAACATCAGGGAAAGTTATGATGTTAATCGGGTCTTGATTCGCTTGACGCTGCTG | 3.92 | 6.93 | 6.19 | 4.08 | 2.29 | 6.81 | 4.76 |
| CCGATTAACATCAGGGAGAACCCTGATGTTAATCGGGTCTTGATTCGCTTGACGCTGCTG | 4.28 | 3.85 | 1.28 | 1.72 | 4.39 | 6.47 | 2.75 |
| CCGATTAACATCAATACTCCCCCTGATGTTAATCGGGTCTTGATTCGCTTGACGCTGCTG | 6.61 | 5.41 | 6.73 | 8.03 | 3.95 | 4.97 | 6.4 |
| CCGATTAACATCAAAATCCCCCGTGATGTTAATCGGGTCTTGATTCGCTTGACGCTGCTG | 9.02 | 9.33 | 10.1 | 8.56 | 9.89 | 7.76 | 8.02 |
| CCGATTAACATCAGAAACTCCCCTGATGTTAATCGGGTCTTGATTCGCTTGACGCTGCTG | 8.69 | 7.68 | 7.84 | 5.37 | 7.08 | 7.47 | 6.42 |
| CCGATTAACATCAGGCAAACCCCTGATGTTAATCGGGTCTTGATTCGCTTGACGCTGCTG | 3.13 | 2.8 | 1.51 | 1.49 | 3.13 | 4.85 | 3.63 |
| CCGATTAACATCACTTTTCCCCCTGATGTTAATCGGGTCTTGATTCGCTTGACGCTGCTG | 6.53 | 7.4 | 8.95 | 10.8 | 3.73 | 5.27 | 6.51 |
| CCGATTAACATCATAAATCCCCATGATGTTAATCGGGTCTTGATTCGCTTGACGCTGCTG | 6.78 | 7.56 | 9.37 | 3.91 | 7.13 | 5.14 | 7.11 |
| CCGATTAACATCAGGACCTCCCCTGATGTTAATCGGGTCTTGATTCGCTTGACGCTGCTG | 5.62 | 4.17 | 2.85 | 2.53 | 5.19 | 6.93 | 3.65 |
| CCGATTAACATCAGGGGAGACCCTGATGTTAATCGGGTCTTGATTCGCTTGACGCTGCTG | 6.47 | 4.51 | 4.3 | 3.35 | 6.91 | 6.37 | 3.38 |
| CCGATTAACATCAAAATTTCCCGTGATGTTAATCGGGTCTTGATTCGCTTGACGCTGCTG | 4.72 | 6.89 | 6.74 | 6.32 | 4.72 | 6.67 | 4.8 |
